From PubChem
Many of the other results were omitted from the sample, so hits are more common in it than they were.
RE007 growth inh = qHTS Assay for Inhibitors of the HIV-1 protein Vpr. S. pombe RE007 Vpr strain, BacTiter-Glo ATP luminescence, 24 h. Potency, µM (highest dose often 92.2 µM), for the others: at the highest dose activity change, negative = less growth, hits mostly inhibitors. 360,000 tested, 0.21% active; active = well fitted falling curve with a large enough effect; inconclusive = small, poorly fitted or top-dose-only effect; inactive = no such curve, though single readings can be large or run the other way; also: potency is read from the fitted curve at half-maximal effect; % is scaled to controls: 0 for no effect and ±100 for the full control effect; nearly all actives have a fitted effect of over 50% in size
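Fission yeast strain RE007, carrying one chromosomally integrated HIV-1 vpr copy, was seeded at OD 0.01 in PMG+AL medium with 23 nL pinned compound. After 24 h at 30 °C and 99% humidity, viability was read by BacTiter-Glo luminescence.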
LmPK inhibitor = qHTS Assay for Inhibitors of Leishmania Mexicana Pyruvate Kinase (LmPK). AID 1721, 2009. purified LmPK, Kinase-Glo ATP luminescence, 1 h. Potency, µM (doses to about 57.5 µM), without a hit: top-dose activity change, negative = inhibition, usual class: inhibitors. Q27686. 290,000 tested, 0.37% active; also: potency is read from the fitted curve at half-maximal effect; % is scaled to controls: 0 for no effect and ±100 for the full control effect
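Purified LmPK (0.1 nM) with 0.5 mM PEP and 0.1 mM ADP in imidazole buffer pH 7.2 with MgCl2/KCl, 1 h at room temperature. ATP formed was read by luciferase luminescence and normalized to no-enzyme and uninhibited controls.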
FBPA Giardia inh = qHTS Assay for Inhibitors of Fructose-1,6-bisphosphate Aldolase from Giardia Lamblia | A8B2U2 | purified Giardia FBPA | Potency, µM (series often up to 59.6 µM), inactives show at the highest dose activity, negative = inhibition, actives largely listed as inhibitors | 290,000 tested, 0.71% active | AID 2451, 2010; also: potency is read from the fitted curve at half-maximal effect; % is scaled to controls: 0 for no effect and ±100 for the full control effect; nearly all actives have a fitted effect of over 55% in size
Target sequence (A8B2U2 whole entry, looked up): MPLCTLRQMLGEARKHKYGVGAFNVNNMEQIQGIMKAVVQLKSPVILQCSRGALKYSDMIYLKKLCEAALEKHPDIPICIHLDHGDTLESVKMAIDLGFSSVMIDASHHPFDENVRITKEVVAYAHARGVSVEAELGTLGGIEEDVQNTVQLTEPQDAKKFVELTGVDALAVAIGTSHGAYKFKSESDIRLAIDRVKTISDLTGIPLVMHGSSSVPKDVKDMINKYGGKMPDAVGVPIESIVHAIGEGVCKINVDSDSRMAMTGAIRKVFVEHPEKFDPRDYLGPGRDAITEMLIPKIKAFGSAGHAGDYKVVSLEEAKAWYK
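Giardia FBPA (40 nM reagent) was preincubated 10 min at RT with compound (up to 57.5 uM final), then substrate plus GAPDH/TPI/NAD/arsenate coupling system with diaphorase/resazurin was added; resorufin fluorescence (525/598 nm) was read after 20 min.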
CHX counter = Cycloheximide Counterscreen for Small Molecule Inhibitors of Shiga Toxin | cell reporter, cycloheximide protein synthesis inhibition counterscreen | max response, % | 300,000 tested, 12% active | AID 2314, 2010; in the data active = max response mostly above about 13%, no sharp cut-off; inactive = mostly below about 14%; also: read at 38.3 µM for the half of the compounds with a filed dose; 0% is about no effect
Shiga inhibitor = A qHTS for Small Molecule Inhibitors of Shiga Toxin | 290,000 tested, 9.2% active | inhibition, % at 38.7 µM | AID 2315, 2010 | Vero cells, Shiga toxin protein synthesis inhibition reporter; in the data active = inhibition mostly above about 28%, no sharp cut-off; inactive = mostly below about 43%; also: 0% is about no effect
Tb PYK inh = qHTS of Trypanosoma Brucei Inhibitors; pyruvate kinase (Trypanosoma brucei), Q57TT1; TbPYK enzyme, Kinase-Glo Plus ATP luminescence, 45 min; Potency, µM (series often up to 76.8 µM), inactives show top-dose activity, negative = inhibition, most hits filed as inhibitors; 410,000 tested, 0.12% active; also: potency is read from the fitted curve at half-maximal effect; % is scaled to controls: 0 for no effect and ±100 for the full control effect; nearly all actives have a fitted effect of over 50% in size
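TbPYK + substrate in 50 mM TEA pH 7.2, 100 mM KCl, 10 mM MgCl2, 0.05% BSA, 0.01% Tween-20; cpd pinned; ADP 130 uM final; 45 min RT; Kinase-Glo Plus 10 min; luminescence endpoint.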
* = called active by the depositor; ? = inconclusive; . = no result given; [ ] = another dose, or the depositor's remark. Unless noted, calls follow the shape of the dose curve; as a rule, active = well fitted curve in the direction sought with a large enough effect; inconclusive = small, poorly fitted or top-dose-only effect, or another doubt; inactive = no such curve, though single readings can be large; an effect the other way counts as inactive or inconclusive.

SMILES	RE007 growth inh	LmPK inhibitor	FBPA Giardia inh	CHX counter	Shiga inhibitor	Tb PYK inh
Cc1cccc2nc(COc3ccc(-c4ccccc4)cc3)cn12	.	25.1µM*	0.0%	43.2*	84.6*	.
O=C(COC(=O)CC12CC3CC(CC(C3)C1)C2)Nc1cccnc1Cl	39.1%	-1.4%	-0.7%	25.2*	11.4	-2.8%
O=C(O)c1ccccc1SC1CC(=O)N(c2cccc3ccccc23)C1=O (configuration not stated)	7.94µM*	7.0%	2.9%	-2.8	20.2	-26.2%
N/C(=N\OC(=O)c1ccc(Cl)cc1Cl)c1ccccc1	-23.5%	11.2µM*	14.2%	56.3*	127.2*	?
COc1cc(OC)c(NC(=O)Cn2c(=O)nc(-c3ccccc3)c3ccccc32)cc1Cl	.	.	.	.	.	7.5%
C/C=C/C(=O)Nc1cccc(C2=NOC3(C2)C[C@H](C(N)=O)N(C(=O)c2ccccc2C(=O)c2ccccc2)C3)c1 (some centres not stated)	.	-1.0%	2.8%	-6.4	-10.5	.
CCn1c(C)nc2cc(C(=O)NNC(=S)NC(=O)c3ccc(OC)cc3)ccc21	-19.2%	9.0%	?	-3.7	-4.9	-9.2%
COC1OC2COC(c3ccccc3)OC2C(O)C1O (configuration not stated)	.	.	10.5%	.	.	.
CCOc1nc(-c2ccc(OC)cc2)ccc1-c1noc(-c2ccncc2)n1	11.1%	6.6%	6.7%	-3.2	-2.3	1.6%
Cc1ncoc1C(=O)N1CCCC(N2CCN(c3cccc(C(F)(F)F)c3)CC2)C1 (configuration not stated)	-13.4%	-3.6%	4.5%	9.2	-8.8	-1.1%
CCc1nnc(NC(=O)c2nc(SCc3ccc(F)cc3)ncc2Cl)s1	.	.	.	.	.	-4.4%
COc1ccc(Oc2ccc(-c3ccn[nH]3)cc2)cc1	3.9%	3.5%	1.8%	32.3*	77.1*	0.0%
CN(c1ccccc1)c1ncnc2c1cnn2C	.	.	.	.	.	3.3%
COc1ccccc1CNc1nc(-c2ccco2)nn1C(=O)c1ccccc1[N+](=O)[O-]	.	.	.	.	.	-9.0%
COc1ccc(C)c(NC(=O)NCCc2cnc[nH]2)c1	16.1%	-14.5%	-18.6%	1.9	-3.5	-7.6%
NC(N)=NCCC[C@H](N)C(=O)NCC(=O)N[C@@H](CC(=O)O)C(=O)O	.	.	4.3%	-4.0	-5.4	.
N#CCCCS(=O)(=O)c1nc2ccccc2s1	.	.	2.8%	.	.	.
COC(=O)c1c(NC(=O)C(C)C)sc2c1CCN(Cc1ccccc1)C2	-2.4%	-1.6%	?	-2.0	5.8	-3.0%
CCOc1ccc2nc(NC(=S)NCc3ccccc3)sc2c1	-14.3%	6.0%	4.5%	9.9	-0.1	-19.6%
O=C(Nc1nc(-c2cccs2)c(-c2ccccc2)s1)c1ccco1	11.7%	11.7%	-14.8%	18.3*	31.2	-5.3%
CCC(=O)/C=C1/Sc2ccc(OC)cc2N1CC	-7.0%	-2.3%	-8.3%	-3.1	21.7	-7.6%
Cc1cc(C)c2c(N)c(C(=O)Nc3ccc([N+](=O)[O-])cc3)sc2n1	16.6%	-1.8%	-2.8%	19.8*	41.9*	1.4%
CCOc1ccc(C(=O)NCC2CCCO2)cc1 (configuration not stated)	3.2%	-0.7%	-9.7%	38.1*	116.5*	-0.5%
COc1ccc2c(/C=N/Nc3ccc(C(=O)O)cc3)c[nH]c2c1	-9.3%	3.4%	-5.9%	46.7*	132.6*	-7.7%
COc1ccc(-c2nc3ccccc3o2)cc1NC(=O)c1ccc(N2CCC(C)CC2)c([N+](=O)[O-])c1	.	.	.	.	.	-5.1%
COc1ccc(C(=O)Nc2ccccc2)cc1NC(=O)c1ccc([N+](=O)[O-])cc1	-21.2%	-2.7%	5.3%	-2.7	24.9	-2.7%
Cc1[nH]c2ccc(O)cc2c1CCN	8.1%[18.4 µM]	.	3.54µM*	.	.	-3.6%
COc1cccc(C(=O)NNC(=S)NC2CCCCC2)c1	-15.1%	3.0%	8.5%	41.6*	47.0*	-8.7%
Cc1cc(NC(=O)CCN2C(=O)C3C4CCC(C4)C3C2=O)cc(C)c1Br (configuration not stated)	3.8%	5.3%	6.2%	5.5	12.4	-5.6%
Cc1ccc(-c2csc(N/N=C/C=C/c3ccccc3)n2)cc1	7.1%	1.5%	-1.0%	16.3*	49.2	-17.1%
